Common to all, as to details: concentration: 1 μM,replicates: in singlicate; n = 1
The subject of experiment [1] is AAK1.
Experiment [2] relates to ABL1-nonphosphorylated.
Experiment [3] has as its system ABL1-phosphorylated.
Experiment [4] deals with ABL2.
Experiment [5] relates to ACVR1B.
Experiment [6] concerns ACVR1.
The subject of experiment [7] is ACVR2A.
Experiment [8] has as its system ACVR2B.
The subject of experiment [9] is ACVRL1.
For experiment [10], the system named is T1, ADCK3.
T1 construct: gene CABC1

Molecules are shown by their SMILES.
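Also: KINOMEscan kinase panel screen.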

Regarding `O=C(NCCNc1ccnc(NCc2ccc(F)cc2)n1)c1cc2ccccc2s1` [GSK1379944], the “%Inh” value was found to be 0% in [1]; 0% in experiment [2]; 4% in [3]; 16% in experiment [4]; 0% in [5]; 14% in experiment [6]. Further, the “%Inh” value was determined as 0% in experiment [7], 0% in experiment [8], 0% in experiment [9] and 24% in [10].
As for `Cl.Cl.NC[C@H](Cc1ccc(C(F)(F)F)cc1)NC(=O)c1cc(Br)c(-c2ccnc3[nH]ccc23)s1` [GSK1487252], the “%Inh” value in experiment [1] came to 38%; in [2], 0%; in [3], 4%; in experiment [4] it was 18%; in [5], 0%; in experiment [6], 0%. Further, the “%Inh” value turned out to be 0% in experiment [7], 0% in experiment [8], 0% in experiment [9] and 12% in experiment [10].
Consider `CC(C)Nc1cc(-c2ccc3c(N)n[nH]c3c2)nc(N)n1` [GSK2221681], for which the “%Inh” value in experiment [1] is recorded as 75%; in [2], 0%; in [3], 0%; in [4] it was 6%; in [5], 14%; in experiment [6], 0%. The “%Inh” value in experiment [7] came out at 0%; in [8], 0%; in experiment [9], 0%; in experiment [10] it was 4%.
For the molecule `Cc1cc(C(=O)Nc2ccc(Oc3ccc4nc(NC(=O)C5CC5)cn4n3)cc2)nn1-c1ccccc1`, the “%Inh” value is 18% in experiment [1]; 100% in [2]; 99.1% in [3]; 81% in [4]; 0% in [5]; 0% in experiment [6]. Further, the “%Inh” value is 2% in experiment [7], 15% in [8], 0% in experiment [9] and 8% in experiment [10].
Regarding `CN(C)CCOc1ccc(-c2cc(-c3c[nH]nc3-c3ccccn3)ccn2)cc1` [GW835314], the “%Inh” value in [1] amounted to 15%; in experiment [2] it was 91.5%; in experiment [3], 88%; in experiment [4] it was 34%; in experiment [6] it was 45%; in experiment [7], 25%. Besides, the “%Inh” value in [8] is 53%; in [9], 13%; in experiment [10] it was 36%.
Regarding `Cc1ccc2c(-c3ccncc3)c(-c3ccc(F)cc3)nn2c1.Cl` [GW461484], the “%Inh” value amounted to 10% in [1]; 0% in experiment [2]; 0% in experiment [3]; 0% in experiment [4]; 62% in [5]; 16% in [6]. Moreover, the “%Inh” value was determined as 0% in experiment [7], 18% in experiment [8], 0% in experiment [9] and 24% in [10].
For `CC(C)N1C(=O)Cc2cc(Nc3ncc(C(F)(F)F)c(NCc4cccc(S(C)(=O)=O)c4)n3)ccc21`, the “%Inh” value in [1] came out at 27%; in [2], 43%; in experiment [3] it was 0%; in experiment [4] it was 4%; in experiment [5], 0%; in [6] it was 13%. Also, the “%Inh” value in experiment [7] turned out to be 16%; in experiment [8], 51%; in experiment [9], 0%; in experiment [10], 0%.

The record behind these values is publication PMC5540273 (PLoS ONE, 2017).
